# In PubChem BioAssay AID588519 (ICCB-Longwood Screening Facility, Harvard Medical School, 2011):
# The whole screen tested about 150,000 compounds, of which about 1,000 (0.67%) were called active. Rule as the data show it: active = % elongation below about 90%; inactive = the rest, inconclusive results apart. Shown is part of a subset that was picked to be rich in actives.
# Target: Genome polyprotein (Poliovirus type 1 (strain Mahoney)) (UniProt P03300)
# Assay: inhibitors of poliovirus polymerase RNA elongation – biochemical, fluorescence polarization, total intensity, primary screen (AID 588519); as to z-score: compound at 16.7 µg/mL
# Conditions: stronger effect = lower value; for % elongation: compound at 16.7 µg/mL; for z-score: measured here: FP z-score
# [1] = measured here: total intensity read-out
# Chain of Genome polyprotein (Poliovirus type 1 (strain Mahoney)) (P03300 1749-2209 limits assumed): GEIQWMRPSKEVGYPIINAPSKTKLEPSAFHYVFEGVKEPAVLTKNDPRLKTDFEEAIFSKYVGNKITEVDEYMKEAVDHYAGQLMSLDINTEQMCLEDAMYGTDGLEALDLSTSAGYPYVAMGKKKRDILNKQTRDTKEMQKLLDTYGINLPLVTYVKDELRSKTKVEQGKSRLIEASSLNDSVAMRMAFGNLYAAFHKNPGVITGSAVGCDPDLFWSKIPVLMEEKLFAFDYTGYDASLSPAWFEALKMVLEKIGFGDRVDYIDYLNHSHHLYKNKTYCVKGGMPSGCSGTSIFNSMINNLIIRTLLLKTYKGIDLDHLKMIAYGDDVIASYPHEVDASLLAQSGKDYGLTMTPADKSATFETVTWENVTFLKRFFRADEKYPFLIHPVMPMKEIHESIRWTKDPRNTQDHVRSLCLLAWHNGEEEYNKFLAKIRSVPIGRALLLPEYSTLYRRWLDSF
SMILES,% elongation,z-score,% elongation [1]
CN=C(Cl)c1cccs1,99% (inactive),-0.6,101%
NCC1OC(OC2C(N)CC(N)C(O)C2O[C@@H]2O[C@H](CO)[C@H](O)C2O)C(N)C(O)C1O (some centres undefined),99% (inactive),-0.1,103%
COc1ccccc1Cn1cccc1C1=NC(C(C)C)CO1 (centres undefined),101% (inactive),0.2,103%
COc1nc(NCCO)nc(Nc2ccc(I)cc2C)n1,99% (inactive),-1.2,94%
c1ccc2cc3cnccc3cc2c1,100% (inactive),-0.3,102%
Cc1ccc(NC(=S)Nc2ccc(C)cc2)cc1,76% (active),-4.1,82%
CCOc1ccccc1CNC(=O)Nc1cn(CC(C)C)c(=O)c2ccccc12,28% (active),-6,48%
COC(=O)CSc1nnc2c(n1)[nH]c1ccccc12,102% (inactive),0.2,108%
O=C(O)c1ccc2nc[nH]c2c1,100% (inactive),-0.4,108%
N#CSc1ccc(N)c(Br)c1,75% (active),-3.8,83%
COCCNC(=O)N1c2ccccc2Sc2ccccc21,103% (inactive),0.4,100%
CS(=O)(=O)Nc1ccc2c(c1)COC2=O,102% (inactive),0,102%
O=C(NCc1ccco1)c1cc(Cl)cc(Cl)c1,99% (inactive),-0.7,104%
O=S(=O)(NC1CCCCC1N1CCCCC1)c1ccc(Cl)cc1 (centres undefined),104% (inactive),0.2,96%
COc1ccc(NC(=S)N2CCCCC2)cc1,100% (inactive),-0.3,108%
NC[C@@H]1O[C@H](O[C@@H]2[C@@H](CO)OC(O[C@@H]3[C@@H](O)[C@H](N)C[C@H](N)[C@H]3OC3O[C@H](CN)[C@@H](O)[C@H](O)[C@H]3N)[C@@H]2O)[C@H](N)[C@@H](O)[C@@H]1O (some centres undefined),87% (active),-1.4,78%
O=c1c(Cl)c(NC2CC2)cnn1-c1ccccc1,102% (inactive),0.2,103%
COC(=O)c1c(NC(=O)c2cccs2)sc2c1C(C(=O)OC)CC2 (centres undefined),99% (inactive),-0.7,97%
CSc1ccc(/C=N/NC(N)=S)cc1,98% (inactive),-0.7,63%
COc1ccc(OCCCn2c(C3CC(=O)N(c4ccc(F)cc4)C3)nc3ccccc32)cc1 (centres undefined),109% (inactive),0.4,110%
Cc1cc(C(=O)COc2ccc(-n3ccnc3)cc2)c(C)n1-c1ccc2c(c1)OCO2,103% (inactive),0.1,107%
N#CSc1ccc(N2CCCCC2)cc1,99% (inactive),-0.2,100%
Cc1ccc2nc(-c3ccccn3)cc(C(=O)O)c2c1,103% (inactive),0.8,100%
Cc1ccc(-n2c(C)cc(C(=O)CN3CC(C)OC(C)C3)c2C)cc1 (centres undefined),100% (inactive),-0.2,99%
Cc1cc(/C=C/C(=O)N2CCCC2c2cccs2)c(C)n1Cc1ccco1 (centres undefined),104% (inactive),0.6,98%

SMILES,% elongation,z-score,% elongation [1]
Cc1ccc(CSc2oc(-c3cccs3)nc2S(=O)(=O)c2ccc(C)cc2)cc1,108% (inactive),0.8,109%
CCOc1ccc(NC(=O)c2c(NC(=O)Cc3ccccc3)sc3c2CCC(C)C3)cc1 (centres undefined),83% (active),-3.6,84%
CCOC(=O)C(C(=O)c1ccccc1)C1(O)C(=O)c2ccccc2C1=O (centres undefined),46% (active),-6.9,56%
CCOC(=O)C(N)Cc1c[nH]c2ccccc12 (centres undefined),100% (inactive),-0.3,101%
CCOc1ccccc1CNC(=O)Cn1ncc2c([nH]c3ccccc32)c1=O,102% (inactive),-0.4,103%
CN(C)c1ccc(/C=C(\C#N)NC(=O)c2ccccc2)cc1,103% (inactive),0,108%
Cc1cc(Nc2ccc(Cl)cc2)c2ccccc2n1,92% (inactive),-1,93%
COC(=O)C(Cc1ccccc1)NC(=O)c1n[nH]c(=O)c2ccccc12 (centres undefined),101% (inactive),-0.2,100%
COc1ccc(O)c(C(=O)c2cnn(C(=O)c3ccc4c(=O)n5c(nc4c3)CCC5)c2)c1,104% (inactive),0.1,108%
O=C1Nc2ccccc2C1=Nc1cccc(C(F)(F)F)c1,88% (active),-1.2,90%
Cc1ccccc1CN1CCN(CC(=O)NCc2cccs2)C1=O,98% (inactive),-0.7,103%
CCOc1ccccc1NC(=O)Cn1c2ncccc2c(=O)n1-c1ccc(C)c(C)c1,107% (inactive),0,105%
N#Cc1c(N)n(Cc2ccc(Cl)cc2)c2nc3ccccc3nc12,75% (active),-4.3,85%
CS(=O)(=O)c1nc2ccccc2[nH]1,104% (inactive),0.4,107%
CCN(Cc1ccccc1)C(=O)c1cccc(N2C(=O)CCC2=O)c1,101% (inactive),-0.5,103%
Cc1cc(C)c(C(N)=O)c(SCC(=O)Nc2c(C)n(C)n(-c3ccccc3)c2=O)n1,103% (inactive),0.1,97%
CC(=O)Nc1ccccc1NC(=O)CN(C)S(=O)(=O)c1ccccc1,100% (inactive),0,103%
COc1cccc(NC(=O)CN(C)CC(=O)Nc2ccc3c(c2)CCC3)c1,100% (inactive),-0.4,101%
O=C(CSc1nnc2ccccn12)c1ccccc1,101% (inactive),0.1,103%
CC(C)(C)NCC(O)COc1c(Br)ccc2c1sc1nc3n(c(=O)c12)CCCCC3 (centres undefined),69% (active),-4.7,96%
CC(NC(=O)Nc1cccnc1)N1C(=O)C2C3C=CC(C3)C2C1=O (centres undefined),100% (inactive),-0.4,103%
COC(=O)C1=CN(CCc2ccccc2)C=C(C(=O)OC)C1C(=O)OC,107% (inactive),0.6,108%
CC(=O)OC[C@H]1O[C@@H](NC(=S)NN)[C@H](OC(C)=O)[C@@H](OC(C)=O)[C@@H]1OC(C)=O,103% (inactive),0.3,96%
O=C(c1ccccc1)N1CCN(c2cccc(Cl)c2)CC1,100% (inactive),-0.3,95%
S=C(c1ccc(-c2ccccc2)o1)N1CCCCC1,99% (inactive),-0.3,101%

SMILES,% elongation,z-score,% elongation [1]
CCn1c(=O)cc(O)c2ccccc21,115% (inactive),1.3,123%
Cn1c(=O)c(=O)n(C)c2cc(NC(=O)c3ccccc3Br)ccc21,109% (inactive),1.1,113%
COC(=O)COc1ccc(CSc2nc3ccccc3c(=O)n2C)cc1,100% (inactive),-0.3,95%
Nc1nnc(-c2ccc(Cn3c(-c4cncs4)nc4ccccc43)cc2)s1,63% (active),-5.6,75%
CCC(C)NC(=O)C1c2ccccc2C(=O)N1Cc1ccccc1 (centres undefined),102% (inactive),0.2,102%
O=C1Nc2ccccc2N(c2ccccc2)N1,101% (inactive),0.4,105%
Nc1ccc(N=C2C(=O)Nc3ccccc32)cc1,99% (inactive),-0.4,100%
Cc1ccc(OCCn2cc(C(=O)c3ccccc3)c3ccccc32)cc1,100% (inactive),-0.4,96%
O=C(O)CCCN1C(=O)/C(=C2\SC(=S)N(CCCC(=O)O)C2=O)SC1=S,88% (active),-4.7,86%
CCc1c(C)sc(NC(=O)c2cccs2)c1C(N)=O,74% (active),-2.8,79%
CC(C)Sc1n[nH]c(=S)n1N,83% (active),-1.9,88%
CN(C)/N=C/C=C1\CCC/C(=C\C=N\N(C)C)C1=O,165% (inactive),6.6,154%
CCOC(=O)c1c(NC(=O)c2cc(-n3cnnc3)ccc2Cl)sc2c1CCCC2,99% (inactive),-0.5,100%
Nn1c(SCC(=O)Nc2ccc(S(=O)(=O)N3CCCC3)cc2)nnc1-c1ccccc1,76% (active),-5.5,80%
O=C1CCC(=O)N1OCC1CCCN2CCCCC12 (centres undefined),104% (inactive),0.1,108%
CCOC(=O)c1sc(NC(=O)/C=C/c2ccc(C(C)C)cc2)c(C(=O)OCC)c1C,105% (inactive),0.3,109%
O=C(O)COc1cc(Br)c(Br)c(Br)c1O,102% (inactive),0.1,92%
CCOCCCNC(=O)c1c(NC(=O)Cc2coc3ccc(C)cc23)sc2c1CCC2,116% (inactive),0.1,114%
Fc1ccc(NC(=S)N2CCN=C2Nc2ccc(F)cc2)cc1,87% (active),-5.7,82%
O=C1CCC/C1=C1\SCC(=O)N1c1ccccc1,101% (inactive),-0.3,99%
CC(C)c1ccc(NC(=O)Cn2c3ncccc3c(=O)n2-c2ccccc2)cc1,33% (active),-5.2,49%
CCN(C(=O)CN1CCCCC1)c1nc2ccc(C)cc2s1,102% (inactive),-0.3,103%
CCOc1ccc(NC(=O)c2c(NC(=O)Cc3ccccc3)sc3c2CCCCC3)cc1,75% (active),-5,78%
